Assay outcomes deposited in PubChem by several laboratories.
APOBEC3G inh – APOBEC3G (human) deaminase inhibition. 330,000 tested, 0.28% active. recombinant A3G, ssDNA deamination FAM/TAMRA fluorescence. Q9HC16. inhibition, % at 20 µM;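 active means inhibition of at least 40% at 20 µM, with no more than 30% in the related APOBEC3A deaminase screen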;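 further: plate controls were DMSO wells with A3G for no effect and wells lacking A3G enzyme for full effect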
Target sequence (Q9HC16 whole entry, looked up): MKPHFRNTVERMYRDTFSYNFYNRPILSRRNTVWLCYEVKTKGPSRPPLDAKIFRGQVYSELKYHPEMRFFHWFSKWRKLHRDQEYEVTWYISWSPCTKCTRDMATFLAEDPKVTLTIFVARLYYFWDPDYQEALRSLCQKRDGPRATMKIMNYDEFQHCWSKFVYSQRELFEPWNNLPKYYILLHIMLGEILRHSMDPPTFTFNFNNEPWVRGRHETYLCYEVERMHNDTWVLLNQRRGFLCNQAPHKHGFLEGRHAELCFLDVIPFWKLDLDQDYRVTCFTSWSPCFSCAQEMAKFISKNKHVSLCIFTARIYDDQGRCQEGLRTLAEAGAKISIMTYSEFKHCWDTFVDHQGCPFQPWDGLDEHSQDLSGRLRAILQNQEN
A3A deaminase – human APOBEC3A DNA deaminase inhibition. P31941. inhibition, % at 20 µM. 330,000 tested, 0.41% active. recombinant A3A, FAM/TAMRA ssDNA deamination fluorescence;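 active means at least 40% inhibition at 20 µM here, with at most 30% in a related deaminase screen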;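 further: plate controls were A3A with DMSO for no effect and wells lacking A3A enzyme for full effect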
Target sequence (P31941 whole entry, looked up): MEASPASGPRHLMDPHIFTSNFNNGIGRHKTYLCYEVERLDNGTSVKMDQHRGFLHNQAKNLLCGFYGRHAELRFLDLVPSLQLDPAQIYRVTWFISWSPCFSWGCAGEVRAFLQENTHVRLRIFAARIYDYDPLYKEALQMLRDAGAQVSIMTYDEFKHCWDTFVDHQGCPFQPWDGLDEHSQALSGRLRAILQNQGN
AHR act – human AHR activation; P35869; AHR-responsive luciferase reporter cells, luminescence; activation, % at 5 µM; 320,000 tested, 2.5% active; in the data active means activation above about 47%;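 further: 0% = vehicle wells and 100% = reference agonist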
NTR1 agonist – activates human neurotensin receptor 1; NTR1-U2OS beta-arrestin-GFP spot imaging, agonist mode; activation, % at 20 µM; 330,000 tested, 0.17% active;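 active means activation at or above 40% of the spot to cytoplasm intensity ratio, with at least 20 cells analyzed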;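 further: 0% = DMSO without peptide and 100% = 100 nM NTR1 peptide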
AHR act cf – human AHR activation, confirmation. shares compounds with AHR act. human cells, AHR-responsive luciferase reporter, luminescence. activation, % at 9 µM. 2,300 tested, 87% active. AID 2845; in the data active means activation above about 49%;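 further: HepG2 hepatoma cells carrying a DRE-driven firefly luciferase reporter; 0% = vehicle wells and 100% = reference agonist wells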
PXR act counter – activates human PXR in AHR activator counter-screen. shares compounds with AHR act. AID 434939. cell-based PXR reporter, luciferase luminescence. activation, % at 11.6 µM. 2,300 tested, 88% active; in the data active means activation above about 11%;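 further: human hepatoma DPX-2 cells expressing full-length human PXR; 0% = DMSO and 100% = reference agonist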
The depositor's hits bear a star; . = no result shown. This is a sample that favours compounds with a hit; in the whole collection about 3.2% have one here.

SMILES | APOBEC3G inh | A3A deaminase | AHR act | NTR1 agonist | AHR act cf | PXR act counter
C=C1CCN(CC(=O)OC)S(=O)(=O)c2ccccc21 | -11.6 | -0.5 | 1.1 | 0.2 | . | .
Cc1ccc2c(=O)n3c(nc2c1)C(CC(C)C)NC(=O)c1ccc(Cl)cc1-3 (configuration not stated) | -1.8 | -1.3 | 4.0 | -0.9 | . | .
COc1ccc(-c2cc(C(F)(F)F)nc(SCC(=O)NCCCN3CCOCC3)n2)cc1 | -3.6 | 0.0 | -2.2 | -1.4 | . | .
Cn1ccs/c1=N\C(=O)Nc1cccc(C(F)(F)F)c1 | -3.6 | -1.2 | 106.5* | -0.6 | 111.0* | 60.4*
CC(C)(C)c1ccc(C(=O)Nc2nnc(Cc3c[nH]c4ccccc34)s2)cc1 | -10.1 | -7.0 | 90.0* | 36.4 | 87.7* | 13.7*
Cc1nc2ccc(NC(=O)c3oc4ccc(F)cc4c3C)cc2s1 | 4.2 | 13.8 | 85.7* | -2.4 | 120.6* | 19.6*
COc1cc(-c2nc(-c3ccccc3)c(-c3ccc(F)cc3)[nH]2)cc2c1OCO2 | -6.7 | -1.4 | 116.5* | 22.0 | 84.1* | 65.6*
CCCOc1ncnc2c1[nH]c1ccc(OC)cc12 | -1.3 | -1.1 | 44.1 | 0.5 | . | .
C=CCc1c(C)nc(-c2ccccc2)nc1N/N=C/c1ccccc1 | -0.8 | 1.1 | 33.3 | 2.7 | . | .
Cc1c(C(=O)c2ccc(Cl)cc2Cl)cnc2cc3c(cc12)OCO3 | -4.7 | -6.9 | 15.6 | 6.8 | . | .
Cc1[nH]c2ccccc2c1C(=O)/C=C/c1ccccc1Cl | -8.9 | -0.1 | 147.1* | 2.6 | 122.9* | 71.7*
NNc1nc2sc3c(c2c(=O)[nH]1)CCc1ccccc1-3 | -2.4 | 1.4 | 132.7* | 2.2 | 77.8* | .
COc1ccc(OC)c(/C=N/NC(=O)CNC(=O)c2ccc(S(=O)(=O)N3CCOCC3)cc2)c1 | 5.9 | 0.9 | 125.1* | -0.2 | 7.8 | 5.3
CC(C)n1cnnc1SCC(=O)NC(=O)c1ccccc1 | -3.2 | -1.1 | 2.2 | -0.6 | . | .
Brc1ccc(Nc2nc3ccccc3n3nnnc23)cc1 | -7.8 | -1.0 | 94.3* | 9.6 | 107.6* | 74.8*
COc1ccccc1OCC(=O)/C=C1/N(C)c2ccccc2C1(C)C | -0.4 | -0.6 | 15.6 | 4.4 | . | .
O=c1cc(-c2ccccc2)oc2ccc(Br)cc12 | -3.4 | -0.1 | 98.8* | 4.5 | 79.6* | 39.1*
O=C(CSCc1nc2c(nnn2Cc2ccc(F)cc2)c(=O)[nH]1)Nc1cccc(C(F)(F)F)c1 | -9.7 | -3.9 | -0.1 | -1.3 | . | .
Cc1nc(-c2cccnc2)sc1C(=O)Nc1ccc(Cl)cc1 | 0.6 | 1.2 | 124.3* | 0.0 | 111.9* | 13.2*
COc1ccc(-c2[nH]c(-c3ccc(C)cc3)nc2SCC(=O)NC2CCCC2)cc1 | -8.5 | -8.2 | 104.2* | 2.3 | 88.5* | 85.9*
COc1ccc(N2Cc3ccc(OC)c(OC)c3C2=O)cc1 | -4.9 | -1.2 | -5.7 | -1.5 | . | .
OCCN1CCN(C(=S)c2ccc(Cl)cc2)CC1 | 18.8 | -7.7 | -0.4 | 0.3 | . | .
N#CC(C#N)=C1C=CC=CN1/C(=C\c1ccco1)C(=O)c1ccc(Br)cc1 | . | . | 188.7* | . | 180.4* | 61.4*
O=[N+]([O-])c1cnc(Nc2ccc(Cl)cn2)c([N+](=O)[O-])c1 | 11.8 | -2.0 | 138.7* | 1.9 | 80.0* | .
CCc1ccc(S(=O)(=O)/N=C2\C=C(NS(=O)(=O)c3ccccc3)C(=O)c3ccccc32)cc1 | -5.4 | 0.1 | . | 2.3 | . | .
SMILES | APOBEC3G inh | A3A deaminase | AHR act | NTR1 agonist | AHR act cf | PXR act counter
c1ccc(-c2nnc(CSc3ccc4c(c3)OCCO4)o2)cc1 | 2.6 | 5.6 | -2.6 | -0.6 | . | .
Cn1nnnc1SCC(=O)Nc1ccc2c(c1)OCO2 | -0.6 | 3.2 | 103.0* | -0.8 | 114.8* | 16.5*
CCOC(=O)C1(Cc2ccc(OC)cc2)CCN(C(=O)c2cc3ccccc3[nH]2)CC1 | -3.5 | -4.0 | 104.7* | 6.8 | 89.4* | 40.3*
CC(=O)c1c(C)[nH]c(C(=O)NCCc2ccccc2)c1C | -0.7 | -0.2 | 116.3* | -2.7 | 70.0* | 78.8*
Cc1ccc2ncccc2c1NC(=S)NC(=O)c1ccccc1 | -0.3 | 0.7 | 86.1* | 3.3 | 125.5* | 37.0*
CCCCC1(C)OC(=O)C(=Cc2c[nH]c3ccccc23)C(=O)O1 (configuration not stated) | -1.4 | 1.4 | 13.3 | 0.9 | . | .
COc1cccc(NC(=O)C2CCN(c3cnccn3)CC2)c1 | 0.6 | 2.1 | 3.6 | -1.9 | . | .
COCC(=O)Nc1nnc(-c2ccc(C(C)(C)C)cc2)s1 | -2.9 | 5.3 | 85.8* | 7.0 | 98.9* | 29.7*
COc1ccc(NC(=O)CSc2nnc(-c3ccccn3)n2N)cc1 | -10.0 | -1.9 | 8.7 | -3.0 | . | .
CCn1c2ccccc2c2cc(NC(=O)C(C)C)ccc21 | -7.1 | -4.5 | 36.8 | 8.3 | . | .
O=C(Cc1coc2cc(O)ccc12)NNC(=O)c1ccc(Br)s1 | -3.7 | 9.6 | 3.4 | 1.1 | . | .
O=C(Nc1ccc(Cl)cc1)c1cccc(S(=O)(=O)Nc2ccccn2)c1 | 2.6 | 2.3 | 90.7* | 0.4 | 77.3* | 33.8*
Cc1cc(N/C=C/C(=O)c2ccccc2)ccc1Br | -6.0 | -8.1 | 94.4* | -0.7 | 107.7* | 10.9*
O=[N+]([O-])c1c(N2CCN(CCO)CC2)nc2ccccn12 | -3.0 | -2.8 | -2.1 | 0.4 | . | .
CCOC(=O)c1c(NC(=O)c2nn(CC)cc2Br)sc(C)c1C | 6.7 | -0.5 | 15.0 | 4.8 | . | .
O=C(Nc1ccccc1)c1cnc(-c2ccccc2)nc1-c1ccccc1 | -0.8 | 0.6 | 90.0* | 3.9 | 93.4* | 47.3*
CCOc1ccc(/C=N/NC(=O)c2ccccc2NC(=O)c2ccc(OC)cc2)cc1 | -6.3 | 1.3 | 106.3* | 2.2 | 12.9 | 30.8*
O=[N+]([O-])c1cc2c(cc1/C=N/Nc1nc(N3CCCC3)nc(N3CCCC3)n1)OCO2 | -5.7 | -0.3 | 13.2 | 4.0 | . | .
Cc1ccc(C2Nc3ccccc3-c3nc4ccccc4n32)o1 (configuration not stated) | -2.6 | -3.1 | 116.1* | 2.4 | 73.7* | 53.3*
O=C(Nc1ccc(Cl)cn1)c1ccccc1[N+](=O)[O-] | -6.2 | -0.4 | 13.1 | 2.2 | . | .
O=C(CC1C(=O)NCCN1Cc1ccoc1)NCCCn1ncc2ccccc21 (configuration not stated) | -2.8 | -0.8 | 0.1 | 1.0 | . | .
O=C(NNc1nc(-c2ccc(Cl)cc2)cs1)c1ccco1 | -6.2 | -1.5 | 43.2 | 1.4 | . | .
Cc1c(C(=O)N2c3ccccc3CC2C)oc2ccccc12 (configuration not stated) | 2.8 | 0.9 | 85.4* | 1.8 | 73.7* | 27.5*
COCCn1c(SC(C)C(=O)Nc2ccc(Cl)cn2)nnc1-c1ccncc1 (configuration not stated) | -1.9 | -5.9 | 5.3 | 1.8 | . | .
Clc1cccc(-c2ccc(-c3nc4ccccn4c3NCc3ccccc3)cc2)c1 | -3.1 | -2.9 | 97.6* | 5.2 | 70.8* | 7.0
Cc1ccc(NC(=O)CSCC(=O)N2CCN(Cc3ccc4c(c3)OCO4)CC2)cc1 | -7.0 | -2.3 | 1.4 | 0.2 | . | .
Cc1[nH]c2ccccc2c1C(=O)C(=O)N1CCCc2ccccc21 | -5.3 | -3.2 | 12.2 | 0.4 | . | .
